Source: PubChem BioAssay
Calls of active or inactive are those of the source.

Experiments:
Albumin (Bos taurus) = Albumin (Bos taurus) (UniProt P02769); experiment: bovine serum albumin binders on microarray, profiling panel, artefact control for SMM control protein annotation, biochemical, small-molecule microarray, Alexa647 label, 635/667 nm fluorescence (AID 1118); details: BSA-A647 binding, fluorescence 635 nm, higher = more signal;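 further: score merges 667 nm emission intensity and signal-to-noise per printed compound spot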
Chain of Albumin (Bos taurus) (P02769 whole entry, looked up): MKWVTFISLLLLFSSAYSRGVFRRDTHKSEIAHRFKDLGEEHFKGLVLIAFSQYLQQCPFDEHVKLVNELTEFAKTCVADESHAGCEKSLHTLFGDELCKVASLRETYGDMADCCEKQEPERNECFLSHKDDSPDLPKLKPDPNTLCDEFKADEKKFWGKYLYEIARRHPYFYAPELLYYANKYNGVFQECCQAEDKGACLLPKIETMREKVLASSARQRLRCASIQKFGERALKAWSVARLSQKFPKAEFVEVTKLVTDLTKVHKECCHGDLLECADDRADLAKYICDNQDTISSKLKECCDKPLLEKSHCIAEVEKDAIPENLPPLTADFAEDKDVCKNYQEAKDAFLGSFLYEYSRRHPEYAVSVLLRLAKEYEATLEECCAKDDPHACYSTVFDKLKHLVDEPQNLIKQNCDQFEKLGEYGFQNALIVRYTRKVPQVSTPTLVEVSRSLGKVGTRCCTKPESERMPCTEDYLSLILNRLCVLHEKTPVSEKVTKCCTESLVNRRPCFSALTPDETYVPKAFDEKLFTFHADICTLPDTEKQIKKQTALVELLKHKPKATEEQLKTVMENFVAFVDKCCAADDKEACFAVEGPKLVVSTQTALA

[1] = small-molecule microarray binders of probe aXIP, primary screen, biochemical, NeuroSMM set, 635/667 nm fluorescence (AID 1119); details: higher = more signal, called active from +8 up or from −8 down;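 further: probe is the protein aXip251-270 applied at 1 µg/mL to compound-printed slides; binding of probe to printed compounds measured as 667 nm fluorescence plus signal to noise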
[2] = small-molecule binders of probe aNOTCH3, primary screen, biochemical, small-molecule microarray, 635/667 nm fluorescence (AID 1120); details: higher = more signal;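 further: probe is a biotin-tagged antibody raised against NOTCH3 rather than NOTCH3 protein; score merges spot fluorescence near 667 nm with spot signal to noise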
[3] = small-molecule binders of probe aNOTCH2, primary screen, biochemical, small-molecule microarray, 635/667 nm fluorescence (AID 1121); details: higher = more signal;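 further: score merges feature fluorescence read at 667 nm with its signal to noise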
[4] = target: Carbonic anhydrase 2 (Homo sapiens) (UniProt P00918); experiment: CAII small-molecule binders, profiling panel, biochemical, small-molecule microarray, Alexa647-labelled CAII (AID 1122); details: CAII-A647 binding fluorescence, higher = more signal
[5] = COS7 lysate on small-molecule microarray, probe aHis, 635 nm (AID 1123); details: COS7 cell lysate, fluorescence, higher = more signal;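 further: z-score combines 667nm fluorescence intensity with signal-to-noise per printed compound spot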
[6] = compound binding in COS7 lysate, probe aLAP1, primary screen, cell lysate, small-molecule microarray (AID 1124); details: probe aLAP1, fluorescence, higher = more signal;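 further: lysate comes from COS7 cells expressing LAP1 and is applied at 0.3 µg/mL; score merges spot fluorescence near 667 nm with signal-to-noise over triplicate slides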
Sam68 (KHDRBS1) = experiment: Sam68 small-molecule binders, primary screen, biochemical, small-molecule microarray, 635 nm fluorescence (AID 1125); details: small-molecule microarray binding, higher = more signal;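 further: score merges 667 nm channel intensity with signal to noise over triplicate slides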
[7] = test system: Chordin-like protein 2 (CHRDL2); experiment: CHRDL2 small-molecule binders, primary screen, biochemical, small-molecule microarray, 635 nm fluorescence (AID 1126); details: small-molecule microarray binding, fluorescence 635 nm; higher = more signal;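 further: printed compound slides probed with Chrdl2 protein at 4 µg/mL for 1 h at 4 C; score merges 667 nm emission intensity with signal to noise over three replicate slides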
[8] = target: Concanavalin-A (Canavalia ensiformis) (UniProt P02866); experiment: ConA small-molecule binders, primary screen, artefact control for SMM control protein annotation, biochemical, small-molecule microarray, Alexa647 label, 635 nm (AID 1127); details: ConA-A647 binding fluorescence, higher = more signal;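 further: z combines 667 nm emission intensity with signal-to-noise across three replicate slides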
Chain of Concanavalin-A (Canavalia ensiformis) (P02866 whole entry, looked up): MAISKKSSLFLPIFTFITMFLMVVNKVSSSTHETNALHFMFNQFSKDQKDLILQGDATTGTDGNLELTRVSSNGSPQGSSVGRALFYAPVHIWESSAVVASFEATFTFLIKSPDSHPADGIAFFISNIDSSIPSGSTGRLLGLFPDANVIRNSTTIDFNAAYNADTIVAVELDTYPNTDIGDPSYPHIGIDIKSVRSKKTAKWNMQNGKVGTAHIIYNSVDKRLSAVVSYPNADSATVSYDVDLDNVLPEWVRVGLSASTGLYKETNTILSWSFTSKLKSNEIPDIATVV

[9] = anti-His antibody binders, primary screen, artefact control for SMM control protein annotation, biochemical, small-molecule microarray, 635 nm fluorescence (AID 1128); details: anti-His Alexa647 antibody binding, higher = more signal;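 further: score merges feature fluorescence with signal-to-noise for each printed compound spot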
[10] = test system: Human papillomavirus type 1a E7 protein (residues 1-88); experiment: HPV1a E7 small-molecule binders, primary screen, biochemical, small-molecule microarray, residues 1-88, 635 nm (AID 1129); details: small-molecule microarray binding, fluorescence 635 nm; higher = more signal
[11] = target: Focal adhesion kinase 1 (Homo sapiens) (UniProt Q05397); experiment: small-molecule microarray binders of FAK, primary screen, biochemical, 635/667 nm fluorescence, BSA, DTT (AID 1130); details: PTK2 binding, 635 nm fluorescence, higher = more signal;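 further: composite of spot emission at 667 nm and signal to noise over triplicate slides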
Chain of Focal adhesion kinase 1 (Homo sapiens) (Q05397 whole entry, looked up): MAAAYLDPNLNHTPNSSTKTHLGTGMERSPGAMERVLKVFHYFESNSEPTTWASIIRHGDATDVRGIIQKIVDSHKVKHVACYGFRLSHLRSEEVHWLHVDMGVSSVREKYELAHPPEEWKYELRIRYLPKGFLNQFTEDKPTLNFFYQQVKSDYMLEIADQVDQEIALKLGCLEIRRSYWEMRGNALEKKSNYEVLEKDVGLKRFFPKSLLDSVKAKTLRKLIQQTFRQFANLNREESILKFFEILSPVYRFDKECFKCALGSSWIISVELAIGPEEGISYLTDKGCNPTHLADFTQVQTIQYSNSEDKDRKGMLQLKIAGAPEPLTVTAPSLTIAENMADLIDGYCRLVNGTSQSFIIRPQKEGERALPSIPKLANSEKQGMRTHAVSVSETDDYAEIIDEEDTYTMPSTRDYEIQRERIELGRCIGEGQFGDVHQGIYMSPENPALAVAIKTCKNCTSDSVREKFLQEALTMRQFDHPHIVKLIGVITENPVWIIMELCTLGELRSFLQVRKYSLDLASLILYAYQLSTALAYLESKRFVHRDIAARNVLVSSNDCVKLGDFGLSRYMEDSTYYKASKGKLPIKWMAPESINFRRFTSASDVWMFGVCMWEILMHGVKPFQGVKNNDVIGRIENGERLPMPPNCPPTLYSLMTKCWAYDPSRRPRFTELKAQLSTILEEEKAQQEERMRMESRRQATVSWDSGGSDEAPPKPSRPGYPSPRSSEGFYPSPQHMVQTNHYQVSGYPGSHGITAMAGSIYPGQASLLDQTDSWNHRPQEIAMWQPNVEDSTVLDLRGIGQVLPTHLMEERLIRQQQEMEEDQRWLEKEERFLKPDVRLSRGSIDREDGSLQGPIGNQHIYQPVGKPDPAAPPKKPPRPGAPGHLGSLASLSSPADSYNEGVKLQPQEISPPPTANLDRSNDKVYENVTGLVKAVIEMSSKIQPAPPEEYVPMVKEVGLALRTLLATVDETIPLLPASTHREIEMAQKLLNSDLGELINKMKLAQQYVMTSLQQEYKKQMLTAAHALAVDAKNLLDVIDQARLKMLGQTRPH

[12] = test system: Fibrinogen (Alexa647-labelled); experiment: fibrinogen binders on compound microarrays, profiling panel, artefact control for SMM control-protein annotation, biochemical, small-molecule microarray, 635/667 nm fluorescence (AID 1131); details: fibrinogen-A647 binding fluorescence, higher = more signal;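 further: z-score merges 667 nm fluorescence with per-spot signal-to-noise over triplicate slides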
[13] = target: Follistatin (Homo sapiens) (UniProt P19883); experiment: follistatin binders on small-molecule microarrays, primary screen, biochemical, small-molecule microarray, 635/667 nm fluorescence (AID 1132); details: FST binding, 635 nm fluorescence, higher = more signal
Chain of Follistatin (Homo sapiens) (P19883 whole entry, looked up): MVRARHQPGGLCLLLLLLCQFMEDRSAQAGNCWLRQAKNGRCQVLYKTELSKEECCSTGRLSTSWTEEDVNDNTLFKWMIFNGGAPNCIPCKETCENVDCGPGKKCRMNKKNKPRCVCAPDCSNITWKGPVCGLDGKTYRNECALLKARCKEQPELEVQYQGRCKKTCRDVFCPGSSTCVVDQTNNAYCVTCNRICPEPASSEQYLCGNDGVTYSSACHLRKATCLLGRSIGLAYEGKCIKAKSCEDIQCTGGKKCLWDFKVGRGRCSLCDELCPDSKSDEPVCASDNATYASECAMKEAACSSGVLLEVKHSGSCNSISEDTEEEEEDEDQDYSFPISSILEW

[14] = target: Fibroblast growth factor 2 (Homo sapiens) (UniProt P09038); experiment: FGF2 binders on small-molecule microarrays, primary screen, biochemical, small-molecule microarray, 635/667 nm fluorescence (AID 1133); details: small-molecule microarray binding, FGF2, fluorescence 635/667; higher = more signal
Chain of Fibroblast growth factor 2 (Homo sapiens) (P09038 whole entry, looked up): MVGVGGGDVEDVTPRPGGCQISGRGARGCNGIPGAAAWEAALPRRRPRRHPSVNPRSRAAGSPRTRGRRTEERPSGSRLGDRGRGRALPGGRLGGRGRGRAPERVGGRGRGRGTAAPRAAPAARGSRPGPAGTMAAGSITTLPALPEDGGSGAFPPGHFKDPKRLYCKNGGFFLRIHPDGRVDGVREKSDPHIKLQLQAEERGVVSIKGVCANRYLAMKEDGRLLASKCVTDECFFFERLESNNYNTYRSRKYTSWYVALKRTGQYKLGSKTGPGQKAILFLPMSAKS

[15] = mitochondrial membrane potential change in A549 cells, profiling panel, cell-based, JC-1 fluorescence, basal, 24 h, 100 nL (AID 1138); details: higher = more signal;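 further: A549 lung adenocarcinoma cells under basal conditions with no added stimulus; test concentration not given here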
Lefty1 = Lefty1 binders on small-molecule microarrays, primary screen, biochemical, small-molecule microarray, 635/667 nm fluorescence (AID 1139); details: small-molecule microarray binding, fluorescence 635/667; higher = more signal
[16] = test system: wheat germ agglutinin (Triticum aestivum), Alexa647-labelled; experiment: wheat germ agglutinin binders on compound microarrays, profiling panel, artefact control for SMM control-protein annotation, biochemical, small-molecule microarray, 635/667 nm fluorescence (AID 1140); details: WGA-A647 binding, 635 nm fluorescence, higher = more signal;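 further: score merges 667 nm feature emission with signal to noise over triplicate slides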
[17] = target: Luciferin 4-monooxygenase (Photinus pyralis) (UniProt P08659); experiment: firefly luciferase enzyme inhibitors, primary screen, biochemical, luminescence, purified enzyme, 2006 set (AID 1141); details: SteadyGlo luminescence, 30 min, higher = more signal, called active from +8 up or from −8 down;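 further: cell-free assay with purified firefly luciferase at 100 ng per well in PBS; test concentration not given here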
Chain of Luciferin 4-monooxygenase (Photinus pyralis) (P08659 whole entry, looked up): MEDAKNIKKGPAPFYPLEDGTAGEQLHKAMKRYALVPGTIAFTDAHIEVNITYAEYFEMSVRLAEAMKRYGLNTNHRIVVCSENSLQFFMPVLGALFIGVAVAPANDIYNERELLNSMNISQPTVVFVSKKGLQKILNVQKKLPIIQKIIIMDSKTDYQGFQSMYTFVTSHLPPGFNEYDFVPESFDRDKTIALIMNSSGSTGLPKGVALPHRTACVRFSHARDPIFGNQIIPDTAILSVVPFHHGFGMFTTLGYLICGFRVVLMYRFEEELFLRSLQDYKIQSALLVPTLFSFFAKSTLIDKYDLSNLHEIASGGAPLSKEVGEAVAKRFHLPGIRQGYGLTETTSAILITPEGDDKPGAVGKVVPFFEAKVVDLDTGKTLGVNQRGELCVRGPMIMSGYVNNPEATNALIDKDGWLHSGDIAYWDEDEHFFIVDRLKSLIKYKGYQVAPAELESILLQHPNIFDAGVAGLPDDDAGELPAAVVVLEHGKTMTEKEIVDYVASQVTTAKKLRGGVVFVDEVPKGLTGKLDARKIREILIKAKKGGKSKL

| Structure (SMILES) | composite z-score (Albumin (Bos taurus)) | composite Z-score [1] | composite z-score [2] | composite z-score [3] | composite z-score [4] | composite z-score [5] | composite z-score [6] | composite z-score (Sam68 (KHDRBS1)) | composite z-score [7] | composite z-score [8] | composite z-score [9] | composite z-score [10] | composite z-score [11] | composite z-score [12] | composite z-score [13] | composite z-score [14] | z-score [15] | composite z-score (Lefty1) | composite z-score [16] | z-score [17] |
| --- | --- | --- | --- | --- | --- | --- | --- | --- | --- | --- | --- | --- | --- | --- | --- | --- | --- | --- | --- | --- |
| CS(=O)(=O)CCOC(=O)C1=CC(CCCO)=CC(c2ccc(CN3CCCC3)cc2)N(Cc2sc3ccccc3c2Cl)C=C1C(=O)OCCS(C)(=O)=O (stereo not given) | 1 | 1.14 (inactive) | 0.439 | 0.251 | 0.823 | 2.21 | 1.12 | 1.3 | 1.03 | 1.19 | 2.17 | 1.18 | 0.45 | 1 | 0.526 | 1.21 | 2.31 | 0.722 | 1.31 | -1.57 (inactive) |
| [N-]=[N+]=Nc1ccccc1C[C@]1(C(=O)O)COC(c2ccc(OCCCO)cc2)=N1 | 0.638 | 0.277 (inactive) | 0.0116 | -0.0501 | 0.856 | 0.143 | -0.165 | -0.566 | -1.31 | -0.19 | -0.047 | -0.914 | 0.0699 | -1.45 | -0.224 | -0.717 | -0.991 | -0.843 | 0.396 | -13.9 (active) |
| O=C1C2C=CC(C(O)C3CC=CCC3)N(Nc3ccccc3)C2C(=O)N1c1ccccc1 (stereo not given) | 0.918 | 2.06 (inactive) | 0.366 | 0.0607 | 0.749 | 2.33 | 0.093 | 1.07 | 0.718 | 0.567 | 0.41 | 1.21 | 1.17 | 0.944 | 1.27 | 0.119 | -1.15 | 0.135 | 0.458 | -0.313 (inactive) |
| CC(=O)NCCCC[C@@H]1NC(=O)[C@@H]2C[C@H](C(=O)NCCCCCN)[C@H](c3cccc(OCCO)c3)N2C1=O | 0.379 | 0.36 (inactive) | 0.324 | 0.0181 | 0.697 | 0.812 | 0.0312 | 0.803 | 0.56 | 1.11 | 0.586 | 1.04 | 0.295 | 0.97 | 1.37 | 1.6 | 0.989 | 1.03 | 0.79 | 0.159 (inactive) |
| Cc1ccc(N2C(=O)c3ccccc3[C@@H](C(=O)NCCCN(C)C)[C@@H]2c2ccc(CO)cc2)nc1 | -0.0424 | 0.403 (inactive) | -0.416 | -0.244 | -0.0786 | -0.515 | -0.225 | -0.292 | -0.283 | 0.375 | 2.06 | 0.232 | -0.736 | 0.442 | 0.115 | -0.189 | -0.0107 | -0.978 | -0.0618 | 0.775 (inactive) |
| CCC#CCN(Cc1ccccc1Br)[C@H](/C=C/C1CC1)[C@@H](O)Cc1ccccc1 | 0.0902 | -0.457 (inactive) | -0.262 | -0.176 | -0.458 | -0.408 | -0.477 | -0.549 | -0.784 | -0.138 | 0.251 | -0.499 | -0.579 | -0.805 | -0.837 | -0.984 | -0.368 | -0.355 | -0.366 | 0.619 (inactive) |
| CCOC(=O)C1=CC[C@@H](c2ccccc2)N(S(=O)(=O)c2ccc(C)cc2)[C@H]1c1ccccc1 | 0.831 | -0.563 (inactive) | 0.107 | -0.0806 | 0.453 | 0.69 | -0.561 | 0.749 | -0.221 | 1.07 | 0.271 | 1.17 | 0.428 | 0.915 | -0.0842 | -0.486 | 2.45 | -0.381 | 0.991 | 1.16 (inactive) |
| CC(C)[Si](C#CCCCC#N)(O[C@H](c1ccccc1)c1cn(Cc2ccccc2)nn1)C(C)C | 0.728 | -0.535 (inactive) | 0.123 | -0.174 | 0.249 | 0.691 | 0.272 | 1.16 | 0.568 | 0.536 | 1.01 | 0.694 | -0.359 | 0.534 | 0.793 | 0.725 | 0.408 | 0.809 | 0.235 | -0.254 (inactive) |
| C=CCN1C(=O)[C@]2(CCS(=O)(=O)c3ccccc3)N=C(c3ccc(OCCCO)cc3)O[C@@H]2c2ccccc21 | 0.8 | -0.0072 (inactive) | 0.177 | -0.112 | 0.594 | 3.23 | 1.31 | 1.31 | 1 | 1.17 | 2.73 | 1.23 | 1.29 | 0.891 | 1.31 | 1.47 | 1.3 | 0.825 | 1.19 | -2.23 (inactive) |
| CCOC(=O)C[C@H]1[C@H](OC(=O)c2cc3ccccc3oc2=O)[C@@H](NC(=O)c2ccc3ccccc3n2)c2cc(OCCCO)ccc2N1C(=O)Cc1ccc(OC)cc1 | 0.463 | 0.35 (inactive) | 0.127 | -0.0878 | 0.356 | 0.219 | -0.0863 | 1.22 | 0.368 | 1.05 | 0.357 | 1.18 | 0.277 | 0.953 | 1.06 | 0.509 | 0.57 | 1.06 | 0.275 | 0.798 (inactive) |
